# From ChEMBL document CHEMBL2218924, “A broad activity screen in support of a chemogenomic map for kinase signalling research and drug discovery” (Biochem J, 2013)
# Assays:
# [1] = molecular target: BDNF/NT-3 growth factors receptor (Homo sapiens) (UniProt Q16620); details: at 10 µM
# [2] = molecular target: T1, Tyrosine-protein kinase TXK (Homo sapiens) (UniProt P42681); details: at 1 µM
# T1 sequence (whole entry): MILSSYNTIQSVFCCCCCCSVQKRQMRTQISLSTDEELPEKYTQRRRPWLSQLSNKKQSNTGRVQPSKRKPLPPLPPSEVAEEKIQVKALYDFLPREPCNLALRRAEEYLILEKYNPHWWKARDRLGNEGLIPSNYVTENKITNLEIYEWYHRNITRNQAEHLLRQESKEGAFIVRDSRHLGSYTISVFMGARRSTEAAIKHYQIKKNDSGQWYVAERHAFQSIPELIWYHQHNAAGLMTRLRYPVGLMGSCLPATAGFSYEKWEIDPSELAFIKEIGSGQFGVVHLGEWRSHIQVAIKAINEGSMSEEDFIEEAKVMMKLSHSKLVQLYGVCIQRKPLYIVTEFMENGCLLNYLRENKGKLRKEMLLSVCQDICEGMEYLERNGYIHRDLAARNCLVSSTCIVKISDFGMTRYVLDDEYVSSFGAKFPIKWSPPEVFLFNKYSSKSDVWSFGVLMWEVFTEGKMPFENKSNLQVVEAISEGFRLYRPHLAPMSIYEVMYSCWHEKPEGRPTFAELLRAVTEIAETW
# [3] = molecular target: T1, Tyrosine-protein kinase TXK (Homo sapiens); details: at 10 µM
# [4] = molecular target: T2, Serine/threonine-protein kinase ULK2 (Homo sapiens) (UniProt Q8IYT8); details: at 1 µM
# T2 sequence (whole entry): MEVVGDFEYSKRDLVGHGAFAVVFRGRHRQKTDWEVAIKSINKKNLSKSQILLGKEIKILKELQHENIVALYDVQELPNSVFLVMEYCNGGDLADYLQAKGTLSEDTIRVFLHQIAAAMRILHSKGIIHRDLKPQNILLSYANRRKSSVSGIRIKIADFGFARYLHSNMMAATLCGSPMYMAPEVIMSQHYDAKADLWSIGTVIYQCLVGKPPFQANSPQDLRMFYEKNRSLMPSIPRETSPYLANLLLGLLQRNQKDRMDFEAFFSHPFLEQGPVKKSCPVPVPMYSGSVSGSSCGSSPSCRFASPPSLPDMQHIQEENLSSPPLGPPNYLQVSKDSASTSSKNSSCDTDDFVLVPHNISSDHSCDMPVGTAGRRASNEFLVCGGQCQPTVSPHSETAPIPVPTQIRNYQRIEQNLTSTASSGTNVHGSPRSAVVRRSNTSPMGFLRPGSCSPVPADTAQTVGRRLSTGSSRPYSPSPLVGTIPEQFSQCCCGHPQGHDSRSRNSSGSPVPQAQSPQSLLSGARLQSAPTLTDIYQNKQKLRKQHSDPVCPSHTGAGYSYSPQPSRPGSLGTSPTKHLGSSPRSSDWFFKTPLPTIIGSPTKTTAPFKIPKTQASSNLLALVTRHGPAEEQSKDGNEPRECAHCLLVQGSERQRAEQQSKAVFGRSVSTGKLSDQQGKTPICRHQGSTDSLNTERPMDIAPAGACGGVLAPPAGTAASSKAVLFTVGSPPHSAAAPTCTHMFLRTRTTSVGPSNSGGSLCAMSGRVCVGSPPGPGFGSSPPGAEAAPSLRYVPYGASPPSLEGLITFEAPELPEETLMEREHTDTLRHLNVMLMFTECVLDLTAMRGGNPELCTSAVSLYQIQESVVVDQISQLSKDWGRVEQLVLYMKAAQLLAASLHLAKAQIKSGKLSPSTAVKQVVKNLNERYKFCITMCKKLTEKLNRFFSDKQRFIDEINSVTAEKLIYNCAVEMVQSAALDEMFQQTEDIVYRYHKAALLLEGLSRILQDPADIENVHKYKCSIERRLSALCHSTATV
# [5] = molecular target: T2, Serine/threonine-protein kinase ULK2 (Homo sapiens); details: at 10 µM
# [6] = molecular target: T3, Serine/threonine-protein kinase ULK3 (Homo sapiens) (UniProt Q6PHR2); details: at 1 µM
# T3 sequence (whole entry): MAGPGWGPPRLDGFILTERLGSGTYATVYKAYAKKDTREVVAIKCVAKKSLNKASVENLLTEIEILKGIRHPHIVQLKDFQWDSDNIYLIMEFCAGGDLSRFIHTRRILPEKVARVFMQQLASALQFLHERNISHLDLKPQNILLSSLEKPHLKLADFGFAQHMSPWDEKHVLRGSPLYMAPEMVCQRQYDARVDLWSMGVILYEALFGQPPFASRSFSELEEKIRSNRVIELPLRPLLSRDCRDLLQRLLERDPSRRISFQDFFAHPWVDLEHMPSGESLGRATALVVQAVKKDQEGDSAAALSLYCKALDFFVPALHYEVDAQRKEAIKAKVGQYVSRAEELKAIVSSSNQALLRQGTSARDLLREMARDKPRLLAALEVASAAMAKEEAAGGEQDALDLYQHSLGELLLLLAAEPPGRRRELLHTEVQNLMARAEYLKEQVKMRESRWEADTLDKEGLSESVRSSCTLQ
# [7] = molecular target: T3, Serine/threonine-protein kinase ULK3 (Homo sapiens); details: at 10 µM
# [8] = molecular target: Serine/threonine-protein kinase VRK2 (Homo sapiens) (UniProt Q86Y07); details: at 1 µM
# Chain of Serine/threonine-protein kinase VRK2 (Homo sapiens) (Q86Y07 whole entry): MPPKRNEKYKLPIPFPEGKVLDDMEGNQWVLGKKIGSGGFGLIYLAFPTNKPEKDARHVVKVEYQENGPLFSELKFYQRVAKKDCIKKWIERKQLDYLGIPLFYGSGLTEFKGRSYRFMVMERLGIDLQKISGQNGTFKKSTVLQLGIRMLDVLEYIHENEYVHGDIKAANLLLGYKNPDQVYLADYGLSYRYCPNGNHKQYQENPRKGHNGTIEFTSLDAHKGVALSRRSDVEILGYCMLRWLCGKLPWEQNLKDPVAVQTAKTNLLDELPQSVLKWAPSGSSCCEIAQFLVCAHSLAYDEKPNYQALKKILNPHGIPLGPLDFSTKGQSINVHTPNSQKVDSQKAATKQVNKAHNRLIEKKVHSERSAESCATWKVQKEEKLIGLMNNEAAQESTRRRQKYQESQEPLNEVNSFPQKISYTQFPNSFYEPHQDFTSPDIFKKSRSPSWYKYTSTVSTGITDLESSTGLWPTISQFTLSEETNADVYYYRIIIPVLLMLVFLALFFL
# [9] = molecular target: Serine/threonine-protein kinase VRK2 (Homo sapiens) (UniProt Q86Y07); details: at 10 µM
# [10] = molecular target: Serine/threonine-protein kinase WNK2 (Homo sapiens) (UniProt Q9Y3S1); details: at 1 µM
# Chain of Serine/threonine-protein kinase WNK2 (Homo sapiens) (Q9Y3S1 whole entry): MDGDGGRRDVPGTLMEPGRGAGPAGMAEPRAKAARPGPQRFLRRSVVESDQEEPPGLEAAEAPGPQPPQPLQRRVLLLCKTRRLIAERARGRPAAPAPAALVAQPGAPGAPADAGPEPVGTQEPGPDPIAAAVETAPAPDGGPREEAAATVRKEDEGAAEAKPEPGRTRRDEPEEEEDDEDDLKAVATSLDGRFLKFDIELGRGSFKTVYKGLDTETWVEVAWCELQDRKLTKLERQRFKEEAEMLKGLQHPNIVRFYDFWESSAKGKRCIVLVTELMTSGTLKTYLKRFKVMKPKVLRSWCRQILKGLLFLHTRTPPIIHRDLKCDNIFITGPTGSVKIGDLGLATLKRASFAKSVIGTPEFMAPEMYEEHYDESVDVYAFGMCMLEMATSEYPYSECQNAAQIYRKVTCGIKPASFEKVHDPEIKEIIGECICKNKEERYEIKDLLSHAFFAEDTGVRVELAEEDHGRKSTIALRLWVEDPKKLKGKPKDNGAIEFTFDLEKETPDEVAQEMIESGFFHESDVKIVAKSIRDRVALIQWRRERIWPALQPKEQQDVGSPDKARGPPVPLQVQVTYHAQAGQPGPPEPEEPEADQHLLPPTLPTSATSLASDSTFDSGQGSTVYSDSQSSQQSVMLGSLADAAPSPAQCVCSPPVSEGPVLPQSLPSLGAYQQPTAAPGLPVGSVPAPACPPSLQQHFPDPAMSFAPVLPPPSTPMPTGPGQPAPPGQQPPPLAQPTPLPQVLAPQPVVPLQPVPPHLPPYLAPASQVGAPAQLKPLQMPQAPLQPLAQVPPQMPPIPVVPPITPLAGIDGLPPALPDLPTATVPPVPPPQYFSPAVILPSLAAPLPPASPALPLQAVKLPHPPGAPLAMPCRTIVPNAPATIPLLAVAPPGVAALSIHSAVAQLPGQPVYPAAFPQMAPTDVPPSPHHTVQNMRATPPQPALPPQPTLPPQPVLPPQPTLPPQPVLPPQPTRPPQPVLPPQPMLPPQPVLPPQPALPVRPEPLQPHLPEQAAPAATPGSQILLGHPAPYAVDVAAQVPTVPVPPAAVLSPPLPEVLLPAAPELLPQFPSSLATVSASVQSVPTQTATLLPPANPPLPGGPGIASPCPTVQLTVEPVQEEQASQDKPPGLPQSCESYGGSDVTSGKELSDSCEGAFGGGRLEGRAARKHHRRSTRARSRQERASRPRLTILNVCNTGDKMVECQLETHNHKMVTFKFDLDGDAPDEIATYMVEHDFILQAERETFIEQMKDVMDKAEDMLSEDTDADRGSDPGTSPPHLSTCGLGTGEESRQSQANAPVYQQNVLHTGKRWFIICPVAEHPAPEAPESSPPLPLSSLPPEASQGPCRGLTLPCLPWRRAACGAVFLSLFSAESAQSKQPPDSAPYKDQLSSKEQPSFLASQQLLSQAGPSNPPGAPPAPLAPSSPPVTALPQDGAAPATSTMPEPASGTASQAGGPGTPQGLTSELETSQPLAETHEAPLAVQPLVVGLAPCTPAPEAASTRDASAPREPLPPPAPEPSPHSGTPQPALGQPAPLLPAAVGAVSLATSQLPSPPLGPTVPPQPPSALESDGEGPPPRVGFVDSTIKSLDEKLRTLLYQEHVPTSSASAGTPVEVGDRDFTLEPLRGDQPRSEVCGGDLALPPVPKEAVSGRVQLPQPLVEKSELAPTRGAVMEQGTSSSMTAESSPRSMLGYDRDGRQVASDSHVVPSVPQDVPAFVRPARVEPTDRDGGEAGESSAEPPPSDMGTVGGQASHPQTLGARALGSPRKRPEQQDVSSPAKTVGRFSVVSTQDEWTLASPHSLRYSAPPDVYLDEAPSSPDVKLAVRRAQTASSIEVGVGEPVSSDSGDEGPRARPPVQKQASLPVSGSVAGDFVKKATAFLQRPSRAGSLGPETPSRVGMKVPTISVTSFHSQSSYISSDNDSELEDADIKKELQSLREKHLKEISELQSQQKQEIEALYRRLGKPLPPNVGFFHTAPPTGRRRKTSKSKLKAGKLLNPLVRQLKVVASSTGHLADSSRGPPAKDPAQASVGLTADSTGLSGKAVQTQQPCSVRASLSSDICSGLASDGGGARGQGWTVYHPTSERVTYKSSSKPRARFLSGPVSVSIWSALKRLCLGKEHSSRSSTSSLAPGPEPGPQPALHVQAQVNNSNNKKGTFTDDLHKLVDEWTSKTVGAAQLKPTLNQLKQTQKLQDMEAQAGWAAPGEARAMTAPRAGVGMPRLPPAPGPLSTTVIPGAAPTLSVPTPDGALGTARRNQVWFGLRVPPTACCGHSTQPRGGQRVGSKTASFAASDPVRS
# [11] = molecular target: Serine/threonine-protein kinase WNK2 (Homo sapiens) (UniProt Q9Y3S1); details: at 10 µM
# [12] = molecular target: Serine/threonine-protein kinase WNK3 (Homo sapiens) (UniProt Q9BYP7); details: at 1 µM
# [13] = molecular target: Serine/threonine-protein kinase WNK3 (Homo sapiens) (UniProt Q9BYP7); details: at 10 µM
# [14] = molecular target: Tyrosine-protein kinase Yes (Homo sapiens) (UniProt P07947); details: at 1 µM
# Chain of Tyrosine-protein kinase Yes (Homo sapiens) (P07947 2-543 limits assumed): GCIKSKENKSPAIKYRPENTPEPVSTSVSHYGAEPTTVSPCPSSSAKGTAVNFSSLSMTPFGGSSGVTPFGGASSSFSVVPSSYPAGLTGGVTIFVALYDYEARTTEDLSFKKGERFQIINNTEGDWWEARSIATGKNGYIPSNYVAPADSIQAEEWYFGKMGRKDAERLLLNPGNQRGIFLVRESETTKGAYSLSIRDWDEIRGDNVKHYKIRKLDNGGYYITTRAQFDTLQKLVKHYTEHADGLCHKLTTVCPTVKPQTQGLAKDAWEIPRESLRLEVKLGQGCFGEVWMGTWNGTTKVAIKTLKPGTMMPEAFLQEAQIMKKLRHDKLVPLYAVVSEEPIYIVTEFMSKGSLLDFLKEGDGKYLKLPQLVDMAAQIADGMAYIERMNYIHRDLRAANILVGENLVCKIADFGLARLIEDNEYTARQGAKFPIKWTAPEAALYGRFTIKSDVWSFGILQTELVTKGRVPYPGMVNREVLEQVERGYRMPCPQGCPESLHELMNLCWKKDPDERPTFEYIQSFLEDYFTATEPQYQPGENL
# [15] = molecular target: Tyrosine-protein kinase Yes (Homo sapiens) (UniProt P07947); details: at 10 µM
# [16] = molecular target: T4, Tyrosine-protein kinase ZAP-70 (Homo sapiens) (UniProt P43403); details: at 1 µM
# T4 sequence (whole entry): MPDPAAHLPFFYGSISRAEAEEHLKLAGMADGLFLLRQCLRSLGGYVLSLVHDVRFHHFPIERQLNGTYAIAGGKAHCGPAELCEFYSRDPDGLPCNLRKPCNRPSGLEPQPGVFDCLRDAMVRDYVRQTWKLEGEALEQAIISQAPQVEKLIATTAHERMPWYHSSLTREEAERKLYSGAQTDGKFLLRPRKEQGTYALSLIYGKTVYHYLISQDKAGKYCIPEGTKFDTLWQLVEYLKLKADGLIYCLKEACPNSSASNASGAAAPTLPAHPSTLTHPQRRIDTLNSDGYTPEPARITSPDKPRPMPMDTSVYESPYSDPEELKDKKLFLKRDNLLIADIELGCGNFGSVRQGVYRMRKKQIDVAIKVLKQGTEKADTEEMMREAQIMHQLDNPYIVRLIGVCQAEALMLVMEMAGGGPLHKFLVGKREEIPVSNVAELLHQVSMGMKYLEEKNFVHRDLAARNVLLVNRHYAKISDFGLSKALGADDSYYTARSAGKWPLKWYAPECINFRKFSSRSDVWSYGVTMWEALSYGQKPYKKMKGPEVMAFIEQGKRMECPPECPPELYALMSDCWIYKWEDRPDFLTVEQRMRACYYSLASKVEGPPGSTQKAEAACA
# [17] = molecular target: Death-associated protein kinase 3 (Homo sapiens) (UniProt O43293); details: at 1 µM
# [18] = molecular target: Death-associated protein kinase 3 (Homo sapiens) (UniProt O43293); details: at 10 µM
# [19] = molecular target: RAF proto-oncogene serine/threonine-protein kinase (Homo sapiens) (UniProt P04049); details: at 1 µM
# Chain of RAF proto-oncogene serine/threonine-protein kinase (Homo sapiens) (P04049 whole entry): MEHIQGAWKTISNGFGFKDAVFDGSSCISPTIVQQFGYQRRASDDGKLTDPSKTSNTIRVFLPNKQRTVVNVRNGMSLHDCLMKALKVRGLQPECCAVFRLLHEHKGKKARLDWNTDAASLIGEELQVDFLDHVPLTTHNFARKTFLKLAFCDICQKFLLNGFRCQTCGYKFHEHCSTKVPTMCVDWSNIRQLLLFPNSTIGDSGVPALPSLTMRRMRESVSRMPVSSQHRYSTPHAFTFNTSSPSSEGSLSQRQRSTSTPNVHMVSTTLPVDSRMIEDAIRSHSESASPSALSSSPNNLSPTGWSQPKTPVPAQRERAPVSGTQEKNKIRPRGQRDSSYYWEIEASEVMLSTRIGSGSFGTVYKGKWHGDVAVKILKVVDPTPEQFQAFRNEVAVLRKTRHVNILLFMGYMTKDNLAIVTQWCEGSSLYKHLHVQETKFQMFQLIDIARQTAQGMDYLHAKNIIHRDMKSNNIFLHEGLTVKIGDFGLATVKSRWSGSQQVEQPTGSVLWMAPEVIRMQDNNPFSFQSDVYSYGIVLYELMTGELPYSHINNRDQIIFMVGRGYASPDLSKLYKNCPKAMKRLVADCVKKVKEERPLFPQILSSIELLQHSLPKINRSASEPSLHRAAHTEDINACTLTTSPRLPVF
# [20] = molecular target: RAF proto-oncogene serine/threonine-protein kinase (Homo sapiens) (UniProt P04049); details: at 10 µM
# Chain of BDNF/NT-3 growth factors receptor (Homo sapiens) (Q16620 32-822 limits assumed): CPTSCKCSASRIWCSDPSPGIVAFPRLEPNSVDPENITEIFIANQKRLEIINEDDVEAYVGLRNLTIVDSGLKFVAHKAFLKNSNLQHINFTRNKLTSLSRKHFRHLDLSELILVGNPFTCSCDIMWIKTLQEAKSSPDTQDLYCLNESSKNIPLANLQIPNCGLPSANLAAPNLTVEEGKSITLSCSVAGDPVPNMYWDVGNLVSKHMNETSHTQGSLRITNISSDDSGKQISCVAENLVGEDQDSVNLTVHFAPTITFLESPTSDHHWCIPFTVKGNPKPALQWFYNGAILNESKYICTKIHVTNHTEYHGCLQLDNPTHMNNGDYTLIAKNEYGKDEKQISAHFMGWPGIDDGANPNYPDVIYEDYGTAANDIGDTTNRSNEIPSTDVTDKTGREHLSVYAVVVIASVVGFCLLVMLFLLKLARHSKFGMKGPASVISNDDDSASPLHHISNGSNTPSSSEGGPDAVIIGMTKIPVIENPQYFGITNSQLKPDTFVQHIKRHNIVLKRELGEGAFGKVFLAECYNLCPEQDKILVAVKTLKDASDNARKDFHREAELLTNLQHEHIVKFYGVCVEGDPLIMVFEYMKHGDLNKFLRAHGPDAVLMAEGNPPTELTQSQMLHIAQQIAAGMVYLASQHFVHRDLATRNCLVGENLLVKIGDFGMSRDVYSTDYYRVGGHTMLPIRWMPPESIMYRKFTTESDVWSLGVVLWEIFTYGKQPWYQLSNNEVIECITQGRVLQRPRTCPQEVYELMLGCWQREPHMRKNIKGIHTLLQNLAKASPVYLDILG
SMILES,residual activity [1],residual activity [2],residual activity [3],residual activity [4],residual activity [5],residual activity [6],residual activity [7],residual activity [8],residual activity [9],residual activity [10],residual activity [11],residual activity [12],residual activity [13],residual activity [14],residual activity [15],residual activity [16],residual activity [17],residual activity [18],residual activity [19],residual activity [20]
O=c1cc(-c2cccc3c2Sc2ccccc2S3)oc(N2CCOCC2)c1,76%,91%,91%,107%,101%,94%,96%,97% (inactive),97%,103% (inactive),78%,95% (inactive),87%,109%,91%,113%,104%,99%,96%,55%
NC(=O)c1ccc2[nH]c(-c3ccc(Oc4ccc(Cl)cc4)cc3)nc2c1,101%,96%,92%,97%,93%,90%,87%,88% (inactive),82%,90% (inactive),78%,93% (inactive),86%,112%,105%,95%,92%,106%,75%,74%
CO[C@H]1[C@@H](OC)C[C@H](C)[C@@H](OC)C2=CC(=O)C=C(NC(=O)/C(C)=C/C=C/[C@H](OC)[C@@H](OC(N)=O)/C(C)=C/[C@@H]1C)C2=O,99%,89%,103%,100%,95%,88%,92%,108% (inactive),96%,100% (inactive),90%,112% (inactive),106%,101%,90%,98%,108%,96%,93%,85%
CNc1cc2c(Nc3cccc(Br)c3)ncnc2cn1,21%,98%,64%,103%,95%,103%,70%,99% (inactive),91%,105% (inactive),89%,101% (inactive),91%,67%,45%,99%,84%,88%,80%,91%
CC[n+]1c(/C=C/N(C)c2ccccc2)n(-c2ccccc2)c2ccc(-c3nc4ccccc4s3)cc21,61%,83%,51%,110%,104%,112%,97%,110% (inactive),99%,96% (inactive),35%,100% (inactive),44%,105%,100%,117%,100%,73%,105%,98%
Oc1ccc(-c2nc(-c3ccc(F)cc3)c(-c3ccncc3)[nH]2)cc1,61%,78%,43%,112%,104%,102%,95%,117% (inactive),86%,118% (inactive),84%,109% (inactive),75%,105%,34%,117%,121%,101%,14%,–
Oc1ccc(Nc2nc(-c3ccc(Cl)cc3)cs2)cc1,78%,97%,79%,118%,105%,96%,102%,98% (inactive),102%,117% (inactive),99%,109% (inactive),91%,123%,92%,115%,110%,133%,84%,84%
O=c1c2ccccc2[nH]c(=S)n1CCN1CCC(=C(c2ccc(F)cc2)c2ccc(F)cc2)CC1,59%,102%,80%,109%,98%,107%,94%,116% (inactive),99%,113% (inactive),94%,116% (inactive),102%,105%,96%,101%,75%,74%,83%,94%
CN(C)c1ccc(/C=C2\C(=O)Nc3ccccc32)cc1,5%,108%,69%,107%,70%,100%,49%,113% (inactive),87%,110% (inactive),76%,117% (inactive),90%,98%,64%,121%,108%,97%,94%,85%
Nc1ccc2ncnc(NCCc3ccc(Oc4ccccc4)cc3)c2c1,58%,80%,61%,121%,108%,103%,87%,106% (inactive),95%,110% (inactive),82%,102% (inactive),87%,63%,33%,109%,111%,111%,82%,77%
Cn1cnc2cc3c(Nc4cccc(Br)c4)ncnc3cc21,68%,89%,60%,106%,99%,112%,74%,98% (inactive),95%,105% (inactive),85%,93% (inactive),90%,31%,14%,87%,89%,101%,85%,90%
COc1ccc(C(=O)Nc2sc3c(c2C(N)=O)CCCC3)cc1OC,71%,93%,73%,102%,92%,99%,84%,107% (inactive),85%,104% (inactive),84%,101% (inactive),94%,106%,90%,103%,76%,106%,87%,94%
